Results filed as inconclusive are left out. Entries that show only a call come without a potency. Activity calls are given as the source filed them. Unless noted, calls follow the shape of the dose curve; as a rule, active = well fitted curve in the direction sought with a large enough effect; inconclusive = small, poorly fitted or top-dose-only effect, or another doubt; inactive = no such curve, though single readings can be large; an effect the other way counts as inactive or inconclusive.
What was measured:
[1] = biological target: Glutaminase kidney isoform, mitochondrial (Homo sapiens) (UniProt O94925); test: qHTS for Inhibitors of Glutaminase (GLS): LOPAC Validation (AID 624146); also: nearly all actives have a fitted effect of over 60% in size; also: potency is read from the fitted curve at half-maximal effect
Method in brief: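 Two-point fluorescence kinetic (t0, 30 min RT) for hKGA; glutamate detected via glutamate oxidase–HRP–Amplex Red. Substrate: 1 mM L-glutamine solution; buffer 45 mM KH2PO4, pH 8.2.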

[2] = qHTS of Trypanosoma Brucei Inhibitors: LOPAC Validation (AID 624147)
Method in brief: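 Readout: single end-point luminescence (Kinase-Glo Plus, 10 min). Reaction conditions were TbPYK/substrate plus 130 uM ADP, 45 min at RT, pH 7.2 TEA buffer. No-enzyme wells served as controls, and data were normalized before concentration-response fitting.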

[3] = biological target: Glucagon-like peptide 1 receptor (Homo sapiens) (UniProt P43220); test: qHTS of GLP-1 Receptor Agonists: LOPAC Validation (AID 624148);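 also: higher luminescence signal means agonism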
Method in brief: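 HEK293 cells stably co-expressing a cAMP-responsive luciferase reporter and a hypersensitive GLP-1R were plated 12 h at 37 °C and exposed to compounds for 4-6 hr at 37 °C, 5% CO2. Luminescence was read 12 min after adding detection reagent.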

[4] = qHTS of Nrf2 Activators: LOPAC Validation (AID 624149)
Method in brief: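 AREc32_Fluc cells, 1000/well in OPTI-MEM with 5% FBS, grown overnight, then exposed to compounds for 24 hr at 37 deg C, 5% CO2. ARE-driven firefly luciferase read by Steady-Glo luminescence after 30 min at RT.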

[5] = qHTS assay for small molecule activators of the p53 signaling pathway (AID 651743; active = well fitted activation curve with a large enough effect in the signal ratio, not every such curve was filed as active; the % refers to the signal ratio; also: series mostly up to about 92 µM); conditions: HCT-116 p53RE-bla, beta-lactamase FRET ratio, 16 h; hits give high values
Method in brief: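 Cell-based beta-lactamase reporter (p53 response elements, HCT-116 background). After a 5-hour preincubation, cells received compound for 16 hours at 37 C; substrate development ran 2 hours at room temperature.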

[6] = qHTS assay for environmental chemicals that activate the Aryl hydrocarbon Receptor (AhR) signaling pathway (AID 651777); conditions: 1A2-DRE human hepatoma cells, luciferase, 24 h; hits give high values; also: nearly all actives have a fitted effect of over 15% in size
Method in brief: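 Reporter gene assay: hepatoma cells with DRE/CYP1A2-luciferase, 24 hr compound incubation at 37 C, 5% CO2, luminescence after One-Glo (30 min, RT).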

[7] = HTS Assay for Allosteric Antagonists of the Human D2 Dopamine Receptor: Hit Validation in HTRF (AID 624455);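 also: stable D1 dopamine receptor cell line scored for blocking the D1 response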
Method in brief: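 Hit validation in cells stably expressing the D1 dopamine receptor, run in HTRF format. Compounds were tested for their ability to inhibit the D1-mediated response.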

[8] = qHTS assay for small molecule activators of the nuclear factor-kappa B (NF-kB) signaling pathway (AID 651749; active = well fitted activation curve with a large enough effect in the signal ratio; the % refers to the signal ratio; also: series mostly up to about 77 µM); conditions: NF-kB-bla ME-180 cells, beta-lactamase FRET ratio, 16 h; activation: hits give high values
Method in brief: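 Screening used 2,000 ME-180 reporter cells per well exposed to pinned compound (23 nL) or DMSO; after 16 hr at 37C, beta-lactamase expression under NF-kB control was assessed through FRET.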

Glutaminase kidney isoform, mitochondrial (Homo sapiens), sequence (O94925 whole entry, looked up, canonical isoform): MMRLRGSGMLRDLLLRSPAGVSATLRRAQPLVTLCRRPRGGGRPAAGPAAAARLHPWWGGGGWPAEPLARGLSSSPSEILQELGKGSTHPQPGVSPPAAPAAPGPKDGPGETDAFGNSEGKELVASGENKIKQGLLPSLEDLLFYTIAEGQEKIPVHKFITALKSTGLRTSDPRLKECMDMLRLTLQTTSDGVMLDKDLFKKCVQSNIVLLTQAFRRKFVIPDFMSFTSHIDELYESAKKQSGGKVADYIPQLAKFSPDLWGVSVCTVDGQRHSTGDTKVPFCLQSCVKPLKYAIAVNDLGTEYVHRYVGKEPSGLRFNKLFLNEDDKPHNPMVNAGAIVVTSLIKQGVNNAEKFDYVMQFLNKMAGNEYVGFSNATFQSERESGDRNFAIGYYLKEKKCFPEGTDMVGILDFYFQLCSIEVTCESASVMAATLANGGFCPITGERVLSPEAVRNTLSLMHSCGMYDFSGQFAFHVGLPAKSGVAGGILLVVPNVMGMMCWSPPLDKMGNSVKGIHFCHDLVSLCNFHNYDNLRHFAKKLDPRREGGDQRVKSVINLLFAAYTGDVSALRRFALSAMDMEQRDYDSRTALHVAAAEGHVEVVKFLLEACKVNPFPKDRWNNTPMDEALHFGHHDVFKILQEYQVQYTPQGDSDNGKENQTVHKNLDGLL
Glucagon-like peptide 1 receptor (Homo sapiens), sequence (P43220 whole entry, looked up): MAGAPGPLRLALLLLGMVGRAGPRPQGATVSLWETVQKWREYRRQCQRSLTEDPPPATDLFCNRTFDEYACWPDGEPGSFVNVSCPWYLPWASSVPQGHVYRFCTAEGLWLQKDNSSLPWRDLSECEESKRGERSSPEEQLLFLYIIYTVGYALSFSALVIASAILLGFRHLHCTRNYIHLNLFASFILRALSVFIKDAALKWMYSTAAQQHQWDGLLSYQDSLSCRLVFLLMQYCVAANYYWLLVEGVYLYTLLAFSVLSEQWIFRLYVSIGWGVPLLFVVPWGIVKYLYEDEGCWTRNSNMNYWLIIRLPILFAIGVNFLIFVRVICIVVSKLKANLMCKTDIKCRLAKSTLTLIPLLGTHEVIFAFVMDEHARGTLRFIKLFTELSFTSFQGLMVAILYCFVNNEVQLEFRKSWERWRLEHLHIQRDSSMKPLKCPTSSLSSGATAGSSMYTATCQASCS

Structure (SMILES) | Potency [1] | outcome [2] | outcome [3] | outcome [4] | activation [5] | activation [6] | outcome [7] | activation [8]
OCc1cc(C(O)CNCCCCCCOCCCCc2ccccc2)ccc1O (centres undefined) | inactive | inactive | inactive | inactive |  |  |  | 
CCN(CC)CCNC(=O)c1cc(Cl)c(N)cc1OC | inactive | inactive | inactive | inactive |  |  |  | 
C=Cc1c(C)c2cc3[nH]c(cc4nc(cc5nc(cc1[nH]2)C(C)=C5CCC(=O)O)C(CCC(=O)O)=C4C)c(C)c3C=C | inactive | inactive | inactive | inactive |  |  |  | 
CC(C)(C(=O)O)c1ccc(C(O)CCCN2CCC(C(O)(c3ccccc3)c3ccccc3)CC2)cc1 (centres undefined) | inactive | inactive | inactive | inactive |  |  |  | 
O=C1N=C(O)CN1/N=C/c1ccc(-c2ccc([N+](=O)[O-])cc2)o1 | inactive | inactive | inactive | inactive |  |  |  | 
CC(CN(C)C)CN1c2ccccc2CCc2ccccc21 (centres undefined) | inactive | inactive | inactive | inactive |  |  |  | 
Nc1cc(=O)[nH]c(N)n1 | inactive | inactive | inactive | inactive |  |  |  | 
CC(C)C(=O)c1c(C(C)C)nn2ccccc12 | inactive | inactive | inactive | inactive |  |  |  | 
CCN(CC)C(C)CN1c2ccccc2Sc2ccccc21 (centres undefined) | 11.2 µM (active) | inactive | inactive | inactive |  |  |  | 
CSc1ccc2c(c1)C(N1CCN(C)CC1)Cc1ccccc1S2 (centres undefined) | inactive | inactive | inactive | inactive |  |  |  | 
CCCn1cnc2c1c(=O)n(CCCCC(C)=O)c(=O)n2C | inactive | inactive | inactive | inactive |  |  |  | 
CCCCCCCCCCCCCCCC(=O)NCCO | inactive | inactive | inactive | inactive |  |  |  | 
CNCCC(Oc1ccc(C(F)(F)F)cc1)c1ccccc1 (centres undefined) | inactive | inactive | inactive | inactive |  |  |  | 
CC(C(O)c1ccc(O)cc1)N1CCC(Cc2ccccc2)CC1 (centres undefined) | inactive | inactive | inactive | inactive |  |  |  | 
CN(C)CC[C@@H](c1ccc(Cl)cc1)c1ccccn1 | inactive | inactive | inactive | inactive |  |  |  | 
CCN(CC)CCCC(C)Nc1c2ccc(Cl)cc2nc2ccc(OC)cc12 (centres undefined) | inactive | inactive | inactive | inactive |  |  |  | 
Nc1ncnc2c1ncn2[C@@H]1O[C@H](CO)[C@@H](O)[C@H]1O | inactive | inactive | inactive | inactive |  |  |  | 

Structure (SMILES) | Potency [1] | outcome [2] | outcome [3] | outcome [4] | activation [5] | activation [6] | outcome [7] | activation [8]
CC[C@H]1CN2CCc3cc(OC)c(OC)cc3[C@@H]2C[C@@H]1C[C@H]1NCCc2cc(OC)c(OC)cc21 | inactive | inactive | inactive | inactive |  |  |  | 
N=c1c[n+](N2CCOCC2)[n-]o1 | inactive | inactive | inactive | inactive |  |  |  | 
NC(N)=NCCC[C@H](N)C(=O)O | inactive | inactive | inactive | inactive |  |  |  | 
CC(=O)OCC(=O)[C@@]1(O)CC[C@H]2[C@@H]3CCC4=CC(=O)CC[C@]4(C)[C@H]3C(=O)C[C@@]21C | inactive | inactive | inactive | inactive |  |  |  | 
CN(C)CCCN1c2ccccc2Sc2ccc(Cl)cc21 | inactive | inactive | inactive | inactive | 10.1% (inactive) | 3.61% (inactive) |  | 
CN1CCN(C2Cc3ccccc3Sc3ccc(Cl)cc32)CC1 (centres undefined) | inactive | inactive | inactive | inactive |  |  |  | 
CNC(=O)Oc1ccc2c(c1)[C@]1(C)CCN(C)[C@@H]1N2C | 10 µM (active) | inactive | inactive | inactive | -2.62% (inactive) | 2.6% (inactive) | inactive | 1% (inactive)
Cc1cc(N)c2ccccc2[n+]1CCCCCCCCCC[n+]1c(C)cc(N)c2ccccc21 | inactive | inactive | inactive | inactive |  |  |  | 
CNCCCC1c2ccccc2C=Cc2ccccc21 | inactive | inactive | inactive | inactive |  |  |  | 
CCN(CC)CCOC(=O)C1(C2CCCCC2)CCCCC1 | inactive | inactive | inactive | inactive |  |  |  | 
NC1CCN(c2cccc(Cl)n2)CC1 | inactive | inactive | inactive | inactive |  |  |  | 
C#CCN(C)Cc1ccccc1 | inactive | inactive | inactive | inactive |  |  |  | 
C[C@]12CC[C@@H]3c4ccc(O)cc4CC[C@H]3[C@@H]1CCC2=O | inactive | inactive | inactive | inactive | 0.661% (inactive) | 0.316% (inactive) |  | -1.43% (inactive)
COc1ccc(Cl)cc1C(=O)NCCc1ccc(S(=O)(=O)NC(=O)NC2CCCCC2)cc1 | inactive | inactive | inactive | inactive | -6.63% (inactive) | 1.06% (inactive) |  | -2.47% (inactive)
C[C@](N)(Cc1ccc(O)cc1)C(=O)O | inactive | inactive | inactive | inactive |  |  |  | 
CC(C)(C)[C@]1(O)CCN2C[C@H]3c4ccccc4CCc4cccc(c43)[C@@H]2C1 | inactive | inactive | inactive | inactive |  |  |  | 
